# Measured values reported in PMC7862700, “An all-to-all approach to the identification of sequence-specific readers for epigenetic DNA modifications on cytosine”.
# Tests used:
# Assay in all cases: DAPPL (digital affinity profiling via proximity ligation, sequencing); 10 mM Tris-HCl pH 7.5, 50 mM NaCl, 1 mM DTT, 4% glycerol, room temperature, 30 min; GST-TFs on glutathione beads, 16-mer random dsDNA library, 0.1% formaldehyde crosslink after washing; high values mean tight binding
# FLI1 = biological target: T1, FLI1 (Homo sapiens, UniProt Q01543 1-452); conditions: protein: recombinant; tags: N-terminal GST; dsDNA, one strand shown
# T1 sequence: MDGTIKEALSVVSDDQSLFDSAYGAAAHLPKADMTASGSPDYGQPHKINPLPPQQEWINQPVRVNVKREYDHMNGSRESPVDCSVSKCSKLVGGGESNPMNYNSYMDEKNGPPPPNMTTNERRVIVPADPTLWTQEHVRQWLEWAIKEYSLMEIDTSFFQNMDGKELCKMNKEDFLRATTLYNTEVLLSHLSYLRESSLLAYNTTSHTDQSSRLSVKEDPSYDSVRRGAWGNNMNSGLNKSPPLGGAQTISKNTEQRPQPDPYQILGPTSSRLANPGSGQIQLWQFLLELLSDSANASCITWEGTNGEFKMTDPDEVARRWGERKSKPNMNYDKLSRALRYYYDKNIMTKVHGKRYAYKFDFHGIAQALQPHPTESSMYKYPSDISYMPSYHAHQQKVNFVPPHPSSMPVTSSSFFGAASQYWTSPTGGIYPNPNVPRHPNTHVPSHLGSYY
# Method in brief: (§1)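 Human transcription factors carrying a GST fusion were produced in yeast, bound to glutathione beads, tagged with DNA barcodes and pooled together with a tag-only sample. Each pool was held with 200 nmole of a random double-stranded 16-mer DNA library in Tris/NaCl/DTT/glycerol buffer for 30 min at room temperature, then washed, crosslinked in 0.1% formaldehyde, proximity-ligated with BsaI/T4 ligase (1 h, 37 °C), PCR-amplified and sequenced on an Illumina NextSeq500. Binding signal is the read frequency of each hexamer for a given factor divided by its frequency in the tag-only sample.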
# ELK1 = biological target: T2, ELK1 (Homo sapiens, UniProt P19419 1-428); conditions: protein: recombinant; tags: N-terminal GST; dsDNA, one strand shown
# T2 sequence: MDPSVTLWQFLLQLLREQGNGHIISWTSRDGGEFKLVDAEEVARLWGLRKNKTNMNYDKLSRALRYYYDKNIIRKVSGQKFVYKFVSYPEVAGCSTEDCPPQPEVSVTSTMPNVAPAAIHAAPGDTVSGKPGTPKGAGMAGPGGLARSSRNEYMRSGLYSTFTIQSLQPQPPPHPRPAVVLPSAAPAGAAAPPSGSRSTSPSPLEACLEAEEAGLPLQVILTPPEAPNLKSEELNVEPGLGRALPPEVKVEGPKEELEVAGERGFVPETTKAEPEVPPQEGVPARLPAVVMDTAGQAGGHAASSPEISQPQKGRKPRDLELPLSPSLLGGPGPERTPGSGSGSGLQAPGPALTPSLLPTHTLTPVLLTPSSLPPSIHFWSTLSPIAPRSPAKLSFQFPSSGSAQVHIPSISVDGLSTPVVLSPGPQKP
# Method in brief: as §1
# GABPA = biological target: T3, GABPA (Homo sapiens, UniProt Q06546 1-454); conditions: protein: recombinant; tags: N-terminal GST; dsDNA, one strand shown
# T3 sequence: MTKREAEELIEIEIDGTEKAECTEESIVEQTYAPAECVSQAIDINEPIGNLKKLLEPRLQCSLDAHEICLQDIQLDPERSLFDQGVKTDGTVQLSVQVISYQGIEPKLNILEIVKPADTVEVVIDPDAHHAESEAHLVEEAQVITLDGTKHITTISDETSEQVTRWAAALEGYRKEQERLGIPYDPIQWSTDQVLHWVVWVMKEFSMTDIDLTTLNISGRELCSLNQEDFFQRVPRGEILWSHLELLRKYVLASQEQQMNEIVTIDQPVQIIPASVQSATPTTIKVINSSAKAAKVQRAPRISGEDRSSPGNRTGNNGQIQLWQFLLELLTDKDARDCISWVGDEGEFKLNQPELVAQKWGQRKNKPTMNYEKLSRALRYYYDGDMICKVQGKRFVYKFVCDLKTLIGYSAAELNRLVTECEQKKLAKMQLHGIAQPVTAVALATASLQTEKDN
# Method in brief: as §1
# ERG = biological target: T4, ERG (Homo sapiens, UniProt P11308 1-479); conditions: protein: recombinant; tags: N-terminal GST; dsDNA, one strand shown
# T4 sequence: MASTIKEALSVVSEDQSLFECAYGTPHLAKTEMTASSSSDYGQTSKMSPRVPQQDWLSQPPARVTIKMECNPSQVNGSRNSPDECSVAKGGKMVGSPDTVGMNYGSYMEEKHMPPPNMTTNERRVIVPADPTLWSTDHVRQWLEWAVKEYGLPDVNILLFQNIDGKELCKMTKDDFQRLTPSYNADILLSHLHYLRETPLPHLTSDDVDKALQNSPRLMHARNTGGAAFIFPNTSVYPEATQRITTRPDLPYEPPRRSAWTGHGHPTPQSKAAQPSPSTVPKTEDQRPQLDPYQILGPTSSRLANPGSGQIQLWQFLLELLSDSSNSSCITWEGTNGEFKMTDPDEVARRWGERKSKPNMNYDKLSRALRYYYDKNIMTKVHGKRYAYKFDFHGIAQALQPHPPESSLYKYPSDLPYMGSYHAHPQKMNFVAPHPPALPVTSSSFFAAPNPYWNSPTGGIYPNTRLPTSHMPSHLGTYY
# Method in brief: as §1
# ELF1 = ELF1 (Homo sapiens, UniProt P32519 1-619); conditions: protein: recombinant; tags: N-terminal GST; dsDNA, one strand shown
# Method in brief: as §1
# EHF = biological target: T5, EHF (Homo sapiens, UniProt Q9NZC4 1-300); conditions: protein: recombinant; tags: N-terminal GST; dsDNA, one strand shown
# T5 sequence: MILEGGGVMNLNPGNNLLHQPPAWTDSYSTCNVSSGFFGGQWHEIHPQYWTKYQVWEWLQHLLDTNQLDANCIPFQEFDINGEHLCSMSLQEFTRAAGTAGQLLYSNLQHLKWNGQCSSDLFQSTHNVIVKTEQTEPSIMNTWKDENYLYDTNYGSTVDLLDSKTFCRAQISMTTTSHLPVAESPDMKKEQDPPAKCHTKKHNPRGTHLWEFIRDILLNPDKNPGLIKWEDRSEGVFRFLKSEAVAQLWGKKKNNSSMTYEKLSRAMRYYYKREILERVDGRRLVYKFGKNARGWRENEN
# Method in brief: as §1
# SPI1 = SPI1 (Homo sapiens, UniProt P17947 1-270); conditions: protein: recombinant; tags: N-terminal GST; dsDNA, one strand shown
# Method in brief: as §1
# SPIB = SPIB (Homo sapiens, UniProt Q01892 1-262); conditions: protein: recombinant; tags: N-terminal GST; dsDNA, one strand shown
# Method in brief: as §1
# ELK3 = biological target: T6, ELK3 (Homo sapiens, UniProt P41970 1-407); conditions: protein: recombinant; tags: N-terminal GST; dsDNA, one strand shown
# T6 sequence: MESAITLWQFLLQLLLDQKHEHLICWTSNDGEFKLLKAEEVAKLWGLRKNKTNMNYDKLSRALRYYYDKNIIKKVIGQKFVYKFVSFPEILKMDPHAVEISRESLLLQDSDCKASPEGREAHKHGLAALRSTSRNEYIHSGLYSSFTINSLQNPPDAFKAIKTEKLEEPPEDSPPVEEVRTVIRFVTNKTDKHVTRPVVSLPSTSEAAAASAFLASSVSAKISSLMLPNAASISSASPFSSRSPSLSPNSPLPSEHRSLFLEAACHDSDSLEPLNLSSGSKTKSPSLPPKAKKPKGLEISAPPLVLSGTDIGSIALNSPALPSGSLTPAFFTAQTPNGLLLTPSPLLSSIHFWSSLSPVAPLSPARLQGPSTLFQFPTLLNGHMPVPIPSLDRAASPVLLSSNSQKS
# Method in brief: as §1
# FEV = biological target: T7, FEV (Homo sapiens, UniProt Q99581 1-238); conditions: protein: recombinant; tags: N-terminal GST; dsDNA, one strand shown
# T7 sequence: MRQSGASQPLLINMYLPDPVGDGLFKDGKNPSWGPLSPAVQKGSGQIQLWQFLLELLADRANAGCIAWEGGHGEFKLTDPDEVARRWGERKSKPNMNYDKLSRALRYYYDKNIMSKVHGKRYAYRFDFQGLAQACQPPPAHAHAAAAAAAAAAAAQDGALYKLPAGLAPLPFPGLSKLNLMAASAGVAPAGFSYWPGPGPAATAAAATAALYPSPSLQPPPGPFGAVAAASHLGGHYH
# Method in brief: as §1
# ETV5 = ETV5 (Homo sapiens, UniProt P41161 1-510); conditions: protein: recombinant; tags: N-terminal GST; dsDNA, one strand shown
# Method in brief: as §1
# HSF1 = HSF1 (Homo sapiens, UniProt Q00613 1-529); conditions: protein: recombinant; tags: N-terminal GST; chain copies: 3; dsDNA, one strand shown
# Method in brief: as §1
# SPIC = biological target: T8, SPIC (Homo sapiens, UniProt Q8N5J4 1-248); conditions: protein: recombinant; tags: N-terminal GST; dsDNA, one strand shown
# T8 sequence: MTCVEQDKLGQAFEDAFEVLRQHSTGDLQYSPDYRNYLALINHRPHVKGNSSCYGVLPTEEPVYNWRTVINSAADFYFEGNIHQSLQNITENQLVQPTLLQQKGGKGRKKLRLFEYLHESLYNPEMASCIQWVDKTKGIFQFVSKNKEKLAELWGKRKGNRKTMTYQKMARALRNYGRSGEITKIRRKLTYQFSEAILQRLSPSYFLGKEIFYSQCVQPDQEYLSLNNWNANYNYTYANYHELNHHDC
# Method in brief: as §1
# ELF4 = ELF4 (Homo sapiens, UniProt Q99607 1-663); conditions: protein: recombinant; tags: N-terminal GST; dsDNA, one strand shown
# Method in brief: as §1
# ELK4 = biological target: T9, ELK4 (Homo sapiens, UniProt P28324-2 1-405); conditions: protein: recombinant; tags: N-terminal GST; dsDNA, one strand shown
# T9 sequence: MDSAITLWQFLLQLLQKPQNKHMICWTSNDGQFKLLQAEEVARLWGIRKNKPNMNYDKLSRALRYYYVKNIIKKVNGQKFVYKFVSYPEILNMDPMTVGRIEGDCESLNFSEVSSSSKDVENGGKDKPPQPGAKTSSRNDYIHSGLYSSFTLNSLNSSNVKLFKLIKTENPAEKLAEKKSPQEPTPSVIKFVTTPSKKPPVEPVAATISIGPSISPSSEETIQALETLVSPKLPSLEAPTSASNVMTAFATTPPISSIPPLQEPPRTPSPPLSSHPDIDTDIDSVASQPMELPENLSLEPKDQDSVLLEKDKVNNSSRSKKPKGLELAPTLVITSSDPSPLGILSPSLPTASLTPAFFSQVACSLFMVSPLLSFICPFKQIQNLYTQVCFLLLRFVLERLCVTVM
# Method in brief: as §1
# ETV2 = biological target: T10, ETV2 (Homo sapiens, UniProt O00321 1-342); conditions: protein: recombinant; tags: N-terminal GST; dsDNA, one strand shown
# T10 sequence: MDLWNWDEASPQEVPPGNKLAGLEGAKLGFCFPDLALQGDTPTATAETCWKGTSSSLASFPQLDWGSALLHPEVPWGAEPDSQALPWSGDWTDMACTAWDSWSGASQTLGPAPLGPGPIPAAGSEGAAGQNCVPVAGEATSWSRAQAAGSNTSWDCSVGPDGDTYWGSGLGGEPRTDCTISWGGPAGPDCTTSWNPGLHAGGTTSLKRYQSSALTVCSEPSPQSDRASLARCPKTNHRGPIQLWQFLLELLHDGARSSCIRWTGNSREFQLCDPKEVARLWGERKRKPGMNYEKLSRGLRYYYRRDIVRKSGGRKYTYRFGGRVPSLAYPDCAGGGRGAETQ
# Method in brief: as §1
# ELF3 = biological target: T11, ELF3 (Homo sapiens, UniProt P78545 1-371); conditions: protein: recombinant; tags: N-terminal GST; dsDNA, one strand shown
# T11 sequence: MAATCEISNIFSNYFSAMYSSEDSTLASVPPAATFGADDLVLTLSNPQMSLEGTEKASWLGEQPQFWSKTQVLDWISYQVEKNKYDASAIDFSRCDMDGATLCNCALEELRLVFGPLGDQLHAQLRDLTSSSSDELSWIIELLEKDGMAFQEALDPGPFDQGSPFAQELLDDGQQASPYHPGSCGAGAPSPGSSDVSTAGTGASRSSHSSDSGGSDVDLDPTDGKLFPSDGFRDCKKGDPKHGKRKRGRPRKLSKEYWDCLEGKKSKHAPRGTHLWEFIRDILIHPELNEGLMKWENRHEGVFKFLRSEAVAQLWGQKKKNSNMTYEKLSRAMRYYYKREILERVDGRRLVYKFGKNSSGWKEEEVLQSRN
# Method in brief: as §1
# CRX = CRX (Homo sapiens, UniProt O43186 1-299); conditions: protein: recombinant; tags: N-terminal GST; dsDNA, one strand shown
# Method in brief: as §1
# ETV1 = ETV1 (Homo sapiens, UniProt P50549 1-477); conditions: protein: recombinant; tags: N-terminal GST; dsDNA, one strand shown
# Method in brief: as §1
# HSF1, sequence (Q00613 whole entry): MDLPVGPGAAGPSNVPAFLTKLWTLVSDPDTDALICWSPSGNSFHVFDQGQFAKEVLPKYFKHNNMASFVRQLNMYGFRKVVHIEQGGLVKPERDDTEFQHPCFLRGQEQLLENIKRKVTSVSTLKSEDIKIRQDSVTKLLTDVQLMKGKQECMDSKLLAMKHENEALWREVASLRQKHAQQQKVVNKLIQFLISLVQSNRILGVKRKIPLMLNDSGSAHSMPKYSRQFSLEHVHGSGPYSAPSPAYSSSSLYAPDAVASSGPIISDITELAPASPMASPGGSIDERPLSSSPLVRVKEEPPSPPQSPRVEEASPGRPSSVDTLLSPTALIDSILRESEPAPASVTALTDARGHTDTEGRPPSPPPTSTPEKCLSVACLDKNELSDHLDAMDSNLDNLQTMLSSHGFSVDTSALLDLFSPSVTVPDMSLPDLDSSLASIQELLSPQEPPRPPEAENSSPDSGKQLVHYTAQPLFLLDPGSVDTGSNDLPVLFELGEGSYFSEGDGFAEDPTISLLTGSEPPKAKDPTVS
# ETV5, sequence (P41161 whole entry): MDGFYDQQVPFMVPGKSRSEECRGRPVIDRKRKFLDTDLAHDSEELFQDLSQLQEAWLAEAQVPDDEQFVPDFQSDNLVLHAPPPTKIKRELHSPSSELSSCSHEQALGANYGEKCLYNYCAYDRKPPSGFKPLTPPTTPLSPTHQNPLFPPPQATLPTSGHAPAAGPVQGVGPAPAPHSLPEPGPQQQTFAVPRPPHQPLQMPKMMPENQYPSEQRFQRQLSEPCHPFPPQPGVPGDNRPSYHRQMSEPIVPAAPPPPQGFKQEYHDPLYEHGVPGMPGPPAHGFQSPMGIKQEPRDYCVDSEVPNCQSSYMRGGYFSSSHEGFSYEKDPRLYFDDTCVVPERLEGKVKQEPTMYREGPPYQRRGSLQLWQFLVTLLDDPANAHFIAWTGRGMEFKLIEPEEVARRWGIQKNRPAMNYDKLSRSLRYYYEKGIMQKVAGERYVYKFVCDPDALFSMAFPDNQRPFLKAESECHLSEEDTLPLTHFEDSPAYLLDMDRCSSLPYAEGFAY
# ETV1, sequence (P50549 whole entry): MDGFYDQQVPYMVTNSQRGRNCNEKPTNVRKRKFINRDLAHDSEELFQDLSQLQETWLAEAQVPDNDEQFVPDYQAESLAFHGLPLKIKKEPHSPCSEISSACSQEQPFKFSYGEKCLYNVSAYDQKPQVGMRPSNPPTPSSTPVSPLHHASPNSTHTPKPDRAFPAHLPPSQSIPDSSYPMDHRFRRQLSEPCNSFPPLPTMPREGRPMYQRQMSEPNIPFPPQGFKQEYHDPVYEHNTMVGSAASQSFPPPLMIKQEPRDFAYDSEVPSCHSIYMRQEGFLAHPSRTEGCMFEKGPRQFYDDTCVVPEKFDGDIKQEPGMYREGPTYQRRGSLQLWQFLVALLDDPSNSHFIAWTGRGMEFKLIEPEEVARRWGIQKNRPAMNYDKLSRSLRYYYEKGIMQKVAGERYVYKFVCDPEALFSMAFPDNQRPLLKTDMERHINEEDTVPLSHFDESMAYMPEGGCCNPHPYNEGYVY
# CRX, sequence (O43186 whole entry): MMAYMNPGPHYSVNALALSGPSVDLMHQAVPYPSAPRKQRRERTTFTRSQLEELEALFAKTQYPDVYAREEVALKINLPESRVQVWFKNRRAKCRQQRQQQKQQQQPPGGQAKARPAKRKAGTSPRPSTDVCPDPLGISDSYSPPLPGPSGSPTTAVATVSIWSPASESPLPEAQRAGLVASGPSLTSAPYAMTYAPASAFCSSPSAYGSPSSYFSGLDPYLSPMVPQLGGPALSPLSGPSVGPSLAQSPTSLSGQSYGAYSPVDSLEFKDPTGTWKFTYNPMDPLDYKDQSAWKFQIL
# ELF4, sequence (Q99607 whole entry): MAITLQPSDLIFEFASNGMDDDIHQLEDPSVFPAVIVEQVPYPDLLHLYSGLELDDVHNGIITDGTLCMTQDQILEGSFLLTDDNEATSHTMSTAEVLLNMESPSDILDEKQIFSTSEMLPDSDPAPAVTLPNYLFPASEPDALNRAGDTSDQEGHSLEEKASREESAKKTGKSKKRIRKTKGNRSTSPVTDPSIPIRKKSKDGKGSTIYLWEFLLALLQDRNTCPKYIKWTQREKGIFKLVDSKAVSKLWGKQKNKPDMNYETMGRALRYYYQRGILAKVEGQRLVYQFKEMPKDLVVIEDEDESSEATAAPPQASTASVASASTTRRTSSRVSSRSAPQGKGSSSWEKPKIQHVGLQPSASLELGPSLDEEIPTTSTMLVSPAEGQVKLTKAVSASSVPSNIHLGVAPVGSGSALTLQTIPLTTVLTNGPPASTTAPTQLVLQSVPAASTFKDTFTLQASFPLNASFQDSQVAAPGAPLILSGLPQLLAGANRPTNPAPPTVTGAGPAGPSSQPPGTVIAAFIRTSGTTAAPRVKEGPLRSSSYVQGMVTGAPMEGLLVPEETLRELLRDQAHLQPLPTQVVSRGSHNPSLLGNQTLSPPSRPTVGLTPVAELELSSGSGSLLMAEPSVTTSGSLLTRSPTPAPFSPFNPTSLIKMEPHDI
# SPIB, sequence (Q01892 whole entry): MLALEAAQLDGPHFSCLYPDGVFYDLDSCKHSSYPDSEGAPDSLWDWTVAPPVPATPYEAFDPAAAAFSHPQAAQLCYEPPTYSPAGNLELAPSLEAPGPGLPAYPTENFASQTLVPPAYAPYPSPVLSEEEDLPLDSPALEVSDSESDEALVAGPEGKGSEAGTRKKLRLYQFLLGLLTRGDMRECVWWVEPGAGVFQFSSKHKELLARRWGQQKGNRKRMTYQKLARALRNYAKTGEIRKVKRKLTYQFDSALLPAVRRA
# ELF1, sequence (P32519 whole entry): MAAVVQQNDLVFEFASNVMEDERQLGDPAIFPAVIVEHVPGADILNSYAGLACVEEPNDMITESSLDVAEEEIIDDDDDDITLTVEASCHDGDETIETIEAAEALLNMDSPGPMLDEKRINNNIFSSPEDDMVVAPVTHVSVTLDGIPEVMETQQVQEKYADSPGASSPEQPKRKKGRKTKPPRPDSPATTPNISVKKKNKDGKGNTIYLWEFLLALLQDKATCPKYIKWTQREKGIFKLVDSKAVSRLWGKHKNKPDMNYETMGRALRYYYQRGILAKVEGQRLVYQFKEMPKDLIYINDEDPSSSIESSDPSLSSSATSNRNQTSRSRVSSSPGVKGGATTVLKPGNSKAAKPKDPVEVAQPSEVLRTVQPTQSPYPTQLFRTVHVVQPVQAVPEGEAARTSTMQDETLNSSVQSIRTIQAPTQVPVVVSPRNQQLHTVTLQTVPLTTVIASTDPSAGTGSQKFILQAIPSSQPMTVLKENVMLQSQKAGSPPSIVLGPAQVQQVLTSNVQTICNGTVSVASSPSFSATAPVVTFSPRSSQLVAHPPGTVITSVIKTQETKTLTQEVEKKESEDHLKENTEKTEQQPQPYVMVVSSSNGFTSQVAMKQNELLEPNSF
sequence,measurement,setting,value
AACTAC,binding signal,FLI1,"1.42 fold enrichment (6-mer frequency, TF over GST control)"
same,binding signal,ELK1,"1.42 fold enrichment (6-mer frequency, TF over GST control)"
same,binding signal,GABPA,"1.49 fold enrichment (6-mer frequency, TF over GST control)"
same,binding signal,ERG,"1.5 fold enrichment (6-mer frequency, TF over GST control)"
same,binding signal,ELF1,"1.45 fold enrichment (6-mer frequency, TF over GST control)"
same,binding signal,EHF,"1.43 fold enrichment (6-mer frequency, TF over GST control)"
same,binding signal,SPI1,"1.47 fold enrichment (6-mer frequency, TF over GST control)"
same,binding signal,SPIB,"1.47 fold enrichment (6-mer frequency, TF over GST control)"
same,binding signal,ELK3,"1.48 fold enrichment (6-mer frequency, TF over GST control)"
same,binding signal,FEV,"1.35 fold enrichment (6-mer frequency, TF over GST control)"
same,binding signal,ETV5,"1.38 fold enrichment (6-mer frequency, TF over GST control)"
same,binding signal,HSF1,"1.22 fold enrichment (6-mer frequency, TF over GST control)"
same,binding signal,SPIC,"1.35 fold enrichment (6-mer frequency, TF over GST control)"
same,binding signal,ELF4,"1.39 fold enrichment (6-mer frequency, TF over GST control)"
same,binding signal,ELK4,"1.32 fold enrichment (6-mer frequency, TF over GST control)"
same,binding signal,ETV2,"1.42 fold enrichment (6-mer frequency, TF over GST control)"
same,binding signal,ELF3,"1.31 fold enrichment (6-mer frequency, TF over GST control)"
same,binding signal,CRX,"1.2 fold enrichment (6-mer frequency, TF over GST control)"
same,binding signal,ETV1,"1.34 fold enrichment (6-mer frequency, TF over GST control)"
